The supplement of paper PMC4709259
Where a name gives a salt, the structure may show the parent alone. ± gives the standard deviation.

These molecules were tested on Jurkat (assay: cell count relative to DMSO control (fraction of control); higher = more cells (less growth inhibition)). Details: 48 h.
Cn1nnc2c(C(N)=O)ncn2c1=O [Temozolomide] (concentration: 25 µM) gave a cell count of 0.543 ± 0.12. CC(C)NCC(O)COc1cccc2[nH]ccc12 (stereo not given) [Pindolol] (concentration: 25 µM) showed a cell count of 0.644 ± 0.16. Nc1nc(O)c2ncn(CCC(CO)CO)c2n1 [Penciclovir] (concentration: 25 µM) showed a cell count of 0.993 ± 0.053. CCN(CCO)CCCC(C)Nc1ccnc2cc(Cl)ccc12 (stereo not given) [Hydroxychloroquine Sulfate] (concentration: 25 µM) gave a cell count of 1.03 ± 0.11. In the case of CCCCS(=O)(=O)N[C@@H](Cc1ccc(OCCCCC2CCNCC2)cc1)C(=O)O [Tirofiban·HCl] (concentration: 25 µM), the cell count is reported as 1.01 ± 0.08. Clc1ccccc1CN1CCc2sccc2C1 [Ticlopidine·HCl] (concentration: 25 µM) gave a cell count of 0.752 ± 0.017. Nc1ccc(S(=O)(=O)c2ccc(N)cc2)cc1 [Dapsone] (concentration: 25 µM) was tested, and the cell count was 0.976 ± 0.1. In the case of CCCNC(C)C(=O)Nc1ccccc1C (stereo not given) [Prilocaine·HCl] (concentration: 25 µM), the cell count is reported as 0.693 ± 0.13. Work on C[C@H]1O[C@@H](O[C@H]2[C@@H](O)C[C@H](O[C@H]3[C@@H](O)C[C@H](O[C@H]4CC[C@@]5(C)[C@H](CC[C@@H]6[C@@H]5C[C@@H](O)[C@]5(C)[C@@H](C7=CC(=O)OC7)CC[C@]65O)C4)O[C@@H]3C)O[C@@H]2C)C[C@H](O)[C@@H]1O [Digoxin] (concentration: 25 nM) yielded a cell count of 0.175 ± 0.093. CC1Cc2ccccc2N1NC(=O)c1ccc(Cl)c(S(N)(=O)=O)c1 (stereo not given) [Indapamide] (concentration: 25 µM) was tested, and the cell count was 0.497 ± 0.11.
